Assay results published in publication PMC4552634, “A New Set of Chemical Starting Points with Plasmodium falciparum Transmission-Blocking Potential for Antimalarial Drug Discovery” (PLoS ONE, 2015).
Hit rate of the full screen: of about 13,000 compounds, about 3,200 (25%) showed an effect of 50% or more. Some of the results follow.

tested on: P. falciparum stage V gametocytes; set-up: BacTiter-Glo ATP luminescence viability of purified stage V gametocytes in 384-well plates, per cent inhibition versus DMSO; settings: 48 h, 5 µM; inhibitor

Compound | % Inhibition
Cc1noc(C)c1-c1ccc2c(Nc3ccccc3C(C)(C)C)c(C(=O)NCc3ccc(OC(C)C)cc3)cnc2c1.Cl [TCMDC-136370] | -53.99%
NCC1CCCN1Cc1ccc(-c2ccc(-c3nc4ccc(C(F)(F)F)cc4[nH]3)cc2)cc1 (centres unmarked) [TCMDC-132995] | 50.61%
O=C(Nc1ccc(Cn2ncc(N3CCCNCC3)c(Cl)c2=O)cc1)Nc1cc(Cl)cc(Cl)c1 [TCMDC-133326] | -9.301%
COc1ccc(C23Oc4cc(OC)cc(OC)c4C2(O)C2(CC3c3ccccc3)SCCCS2)cc1 (centres unmarked) [TCMDC-132098] | 11.15%
NCc1ccc(-c2ccccc2CNC2CCN(Cc3ccccc3)CC2)cc1 [TCMDC-140468] | 88.27%
Cc1cc(F)ccc1C1CCN(CCCCNC(=O)c2ccc(NC(=O)c3ccc(Cl)cc3)cc2)CC1 [TCMDC-138363] | 13.4%
C#CCOc1ccc(CC(C)NCC(O)c2cccc(C(F)(F)F)c2)cc1 (centres unmarked) [TCMDC-131480] | 12.31%
N#CC(c1ccc(Cl)cc1)c1ccc2c(C(F)(F)F)cc(C(F)(F)F)nc2n1 (centres unmarked) [TCMDC-124176] | 9.763%
COc1cccc(-c2cccc(NC(=O)C3CCN(Cc4ccc(O)cc4)CC3)c2)c1 [TCMDC-124692] | 72.66%
CCNC(=O)c1ccc(-n2nc(C)cc2-c2ccccc2)cc1 [TCMDC-124440] | -33.35%
CCCN(Cc1nnc(-c2cccs2)o1)C(=O)CSc1nnnn1-c1cc(C)cc(C)c1 [TCMDC-125265] | 15.05%
Nc1nc(N)c2c3c(ccc2n1)CCC3 [TCMDC-137720] | -10.07%
Cc1ccc(-c2cc(C(=O)Nc3ccc(S(=O)(=O)N4CCCCC4C)cc3)[nH]n2)c(O)c1 (stereo not drawn) [TCMDC-124908] | -44.76%
CN(C)c1cccc(-c2cnc3ccc(NCc4cccc(Cl)c4)nn23)c1 [TCMDC-136673] | 81.33%
O=C(Nc1cc(F)cc(F)c1)NC1CCN(CCCCCNC(=O)C2CC2c2ccc(Cl)c(Cl)c2)CC1 (stereo not drawn) [TCMDC-136252] | 75.57%
COc1ccc(Nc2nccc(-c3c(-c4cccc(NC(=O)c5c(F)cccc5F)c4)nn4ccccc34)n2)cc1Cl [TCMDC-135970] | -50.42%
CCN(CC)CCN(Cc1ccc(-c2ccc(C(F)(F)F)cc2)cc1)C(=O)Cn1c(CCc2cccc(F)c2F)c(C)c(=O)c2ccccc21 [TCMDC-141313] | 76.85%
COc1cc(F)c2nccc([C@@H](O)CN3CCC(NCc4ccc5c(n4)NC(=O)CS5)CC3)c2c1 [TCMDC-141566] | 6.174%
O=c1cc(NCCCNCc2ccc(C(F)(F)F)s2)[nH]c2ccccc12 [TCMDC-140767] | -70.92%
Cc1ccc(O)cc1Nc1ccnc2ccc(-c3csc(CNCCN4CCOCC4)n3)cc12 [TCMDC-138419] | 24.32%
Nc1ccc2[nH]cc(C3CCN(CCC4CCN(C(=O)/C=C/c5ccc(Cl)c(Cl)c5)CC4)CC3)c2n1 [TCMDC-140062] | 107.7%
CS(=O)(=O)CCNCc1ccc(-c2ccc3c(Nc4ccc(Cl)cc4F)ccnc3c2)o1 [TCMDC-138445] | 0.4033%
Cc1cn(CC(=O)Nc2cccc(-c3cccc(-c4nc5c(C)cccc5[nH]4)c3)c2)c(=O)[nH]c1=O [TCMDC-137037] | -3.611%
Cc1sc(C)c(CNCCCNc2cc(=O)c3ccccc3[nH]2)c1Br [TCMDC-140765] | -54.98%

Compound | % Inhibition
CC(C)C[C@H](NC(=O)c1cc2ccccc2s1)C(=O)N[C@H]1CCN(Cc2ccc(OC[C@@H]3CCCN3C)c(Cl)c2)C1 [TCMDC-140292] | 28.24%
COc1ccc(-c2ccc(NC(=O)c3cccc(C#N)c3)cc2)cc1CN1CCCC(C(N)=O)C1 (centres unmarked) [TCMDC-132533] | 78.38%
COc1ccc2nc(-c3ccccc3)cc(NN=Cc3ccc([N+](=O)[O-])cc3)c2c1 [TCMDC-142045] | 15.04%
O=C1C(=Cc2cc(Cc3ccccc3)ccc2O)SC(=S)N1Cc1ccccc1 [TCMDC-124107] | 17.72%
CC(C)(C)c1cc(NC(=O)c2ccc(Cl)c([N+](=O)[O-])c2)cc(C(C)(C)C)c1 [TCMDC-125604] | 2.881%
N#Cc1ccc(N(CC(=O)NCCc2ccc(F)cc2)CC2CC2)c2ccccc12 [TCMDC-135573] | -38.52%
Cc1cccc2[nH]c(-c3cccc(-c4cccc(NC(=O)CNc5ccc(C(N)=O)cc5)c4)c3)nc12 [TCMDC-132165] | -3.752%
CCc1cn2c3c(cc(C(=O)N[C@@H](Cc4ccccc4)[C@H](O)CNC4CCOCC4)cc13)N(C)S(=O)(=O)C2 [TCMDC-135394] | 4.179%
NC(=O)c1cccc(C(=O)Nc2cccc(-c3cccc(-c4nc5ccccc5[nH]4)c3)c2)c1 [TCMDC-132194] | 0.2723%
COc1ccc2nccc([C@@H](O)CN3CCC(NC(=O)c4cc5cccnc5[nH]4)CC3)c2c1 [TCMDC-140768] | 6.193%
O=C(Nc1cccc(-c2ccc(-c3nc4cc(F)ccc4[nH]3)s2)c1)c1ccncc1 [TCMDC-136968] | -9.65%
O=C(C=Cc1ccc(Cl)c(Cl)c1)NCCCCCN1CCCC(CCCNS(=O)(=O)c2cccc3cccnc23)C1 (centres unmarked) [TCMDC-139594] | 96.79%
O=C(Cc1ccsc1)NCC(c1ccccc1Cl)c1c[nH]c2ccccc12 (centres unmarked) [TCMDC-125251] | 11.67%
NC1=NC(c2ccccc2)(c2ccccc2)C(=O)N1CC1CCC1 [TCMDC-136775] | 2.608%
O=C(NC1CCC(CN2CCC(c3c[nH]c4ccccc34)CC2)CC1)c1cc(-c2ccccc2)c(C(F)(F)F)s1 (centres unmarked) [TCMDC-140356] | 23.32%
Cc1cc(N[C@@H](CC(C)C)C(=O)NC2CCCC2)nc(NCCc2ccc(F)cc2)n1 [TCMDC-134791] | 99.38%
CCCCN1Cc2c(n(CC(=O)Nc3ccccc3)c3cc(-c4ccccc4)nn3c2=O)C1=O [TCMDC-125585] | -0.9231%
c1ccc2c(NCCCCCCCCNc3ccnc4ccccc34)ccnc2c1 [TCMDC-137751] | 124.8%
N#Cc1ccc(N2CCN(Cc3ccc(-c4ccc(-c5nc6ccc(F)cc6[nH]5)s4)cc3)CC2)nc1 [TCMDC-133115] | -21.41%
Cc1cc(N2CCC(NS(=O)(=O)c3ccccc3)CC2)nc(Nc2cccc(C#N)c2)n1 [TCMDC-134213] | 22.13%
Nc1nccc2ccc(-c3cccc(O)c3)cc12 [TCMDC-136758] | 44.67%
CCC(=O)Oc1ccc(NC(=O)c2cccc(OC)c2)cc1 [TCMDC-131408] | 8.36%
N#Cc1cc(C(=O)c2cc(Br)ccc2O)cn(-c2cc(Cl)cc(Cl)c2)c1=O [TCMDC-125187] | -21.05%
COc1ccc2nc3cc(Cl)ccc3c(NCCCCNc3c4ccc(Cl)cc4nc4ccc(OC)cc34)c2c1 [TCMDC-138218] | 112.4%

Compound | % Inhibition
O=C(C=Cc1ccc(Br)cc1)N1CCC(CCN2CCC(c3c[nH]c4ccccc34)CC2)CC1 [TCMDC-139939] | 87.97%
O=S(=O)(NCCN1CCCC1)c1ccc(-c2ccc(CNC3Cc4ccccc4C3)cc2)cc1 [TCMDC-132229] | 60.05%
O=S(=O)(Nc1cccc(CCN2CCC(N3CCCCC3)CC2)c1)c1cccc(C(F)(F)F)c1 [TCMDC-134086] | 60.6%
NCc1ccc(-c2cccc(CNC3CCN(Cc4ccccc4)CC3)c2)cc1 [TCMDC-140478] | 84.33%
COc1ccc2[nH]cc(C3CCN(CCC4CCN(C(=O)/C=C/c5ccc(Cl)c(Cl)c5)CC4)CC3)c2c1 [TCMDC-139658] | -35.62%
COc1cccc2cc(C(=O)N[C@@H](CC(C)C)C(=O)N[C@H](C=NN3CCCC3=O)Cc3ccccc3)oc12 [TCMDC-136091] | 20.05%
O=C(/C=C/c1ccc(Cl)c(Cl)c1)N1CCC2CC(N3CCC(c4c[nH]c5ccccc45)CC3)CCC2C1 (centres unmarked) [TCMDC-139677] | -29.29%
CCc1c(CCNCCCCCCNC(C)(C)Cc2ccc3c(c2CC)OCO3)ccc(OC)c1OC [TCMDC-132055] | 110.7%
COC(=O)c1cccc(NC(=O)NC2CCN(c3ccnc(NCc4ccc(F)cc4)n3)CC2)c1 [TCMDC-133636] | 29.63%
O=C(Nc1ccc(-c2csc(-c3nc4ccccc4[nH]3)c2)cc1)Nc1ccsc1 [TCMDC-133207] | -12.45%
CCc1ccc(-n2cc(C(=O)c3cc(Br)ccc3O)cc(C#N)c2=O)cc1 [TCMDC-125186] | 9.775%
FC(F)(F)c1ccc2nc(-c3cccc(-c4cccc(CNCCN5CCNCC5)c4)c3)[nH]c2c1 [TCMDC-132871] | 79.56%
CC(=O)Nc1nc(C(=O)Nc2cccc(-c3cccc(-c4nc5ccccc5[nH]4)c3)c2)cs1 [TCMDC-137121] | -11.21%
O=C(NCc1ccc(C(=O)N2CCC(N3CCCCC3)CC2)cc1)c1cc(-c2cccc(C(F)(F)F)c2)ccc1O [TCMDC-139090] | -1.594%
O=C(Nc1cc(Cl)ccc1-n1cncn1)C1(c2ccccc2)CC1 [TCMDC-125455] | 2.448%
Cc1cc(CNCC2CCC(CNCCCc3ccccc3)CC2)ccc1O (stereo not drawn) [TCMDC-140409] | 40.71%
CN(C)CCCNCc1ccc(-c2ccc(CNCCc3ccccc3)cc2)cc1 [TCMDC-141456] | 100.3%
FC(F)(F)c1ccc2[nH]c(-c3ccc(-c4ccc(CNCCc5ccncc5)cc4)cc3)nc2c1.O=C(O)C(F)(F)F [TCMDC-132852] | -64.17%
O=C(Nc1ccc(Oc2ccccc2)cc1)N[C@@H](Cc1ccc(O)cc1)C(=O)NC1CCN(Cc2ccc(O)c([N+](=O)[O-])c2)C1 (stereo partly drawn) [TCMDC-140421] | 0.03751%
Cc1cc(NCCC(=O)NCCOc2ccccc2)nc(NCc2ccccc2C)n1 [TCMDC-134900] | 9.691%
CCOc1ccc(C2CCN(CCCCNC(=O)c3ccc(NC(=O)c4ccc(Cl)cc4)cc3)CC2)c(Cl)c1 [TCMDC-138365] | 58.19%
CNCCNCc1ccc(-c2ccc(-c3nc4ccc(C(F)(F)F)cc4[nH]3)s2)cc1 [TCMDC-132838] | 66.7%
Ic1cc(Nc2ncnc3ccsc23)ccc1OCc1ccccc1 [TCMDC-131945] | 7.84%
